Lassa entry inh = inhibitors of Lassa virus binding or cell entry | Lassa virus pseudotype entry inhibition, cell reporter | Potency, µM (highest dose often 37.9 µM), without a hit: at the top dose activity change, negative = inhibition, hits mostly inhibitors | 300,000 compounds, 1.2% hits | AID 540256; calls by dose curve; tested in HEK293 cells; note: potency is the fitted concentration of half-maximal effect; nearly all actives have a fitted effect of over 50% in size
MARV entry inh = blocks Marburg virus binding to or entry into cells; Marburg virus pseudotyped entry inhibition, cell reporter; Potency, µM (highest dose often 37.8 µM), without a hit: at the highest dose activity change, negative = inhibition, hits mostly inhibitors; 300,000 compounds, 1.8% hits; calls by dose curve; tested in HEK293 cells; note: potency is the fitted concentration of half-maximal effect
HCMV inh = blocks human cytomegalovirus replication | 410,000 compounds, 4.5% hits | activity change, negative = inhibition, % at 57.5 µM | HFF cells, HCMV-luciferase reporter, 72 h; active compounds read low | AID 1259415; in the data active = activity change below about -60%; inconclusive = no clear call, values can overlap the other calls; inactive = above about -39%
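Luciferase read-out from HCMV-luciferase-infected HFFs (MOI 1 PFU/cell) 72 h post infection at 37C; compounds added after 16 h cell attachment; activity normalized between buffer-only basal and Salinomycin (10uM) inhibitor controls.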
Pf growth 96h = P. falciparum growth inhibition at 96 hour, primary screen for plastid delayed-death inhibitors | P. falciparum luciferase reporter growth, 96 h | Potency, µM (series often up to 28.7 µM), inactives show top-dose activity change, negative = inhibition, most hits filed as inhibitors | 320,000 compounds, 6.9% hits | AID 504834; note: potency is the fitted concentration of half-maximal effect
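Two parasite generations (96 h, 37 C, 5% CO2) of compound exposure in infected erythrocytes (0.05% parasitemia, 2% hematocrit). Luciferase-reporter P. falciparum; decreased luminescence indicates inhibited growth, aimed at apicoplast-acting delayed death.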
HCV inhibitor = inhibitors of hepatitis C virus infection. Huh7.5.1 HCVcc-Cre infection, luciferase reporter, 44 h. Potency, µM (doses to about 41.8 µM), for the others: top-dose activity change, negative = inhibition, most hits filed as inhibitors. 340,000 compounds, 3.4% hits. AID 651820; note: potency is the fitted concentration of half-maximal effect
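Reporter virus HCVcc-Cre (~0.5 moi) infects cells exposed to compound; seeding density 1,000 cells/well with 4 h settling beforehand. Luminescence, 15 sec read, taken 44 h post-infection following a 15 min RT substrate incubation.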
Pf growth 48h = P. falciparum growth inhibition at 48 hours (one generation); P. falciparum luciferase growth in erythrocytes, 48 h; Potency, µM (top dose mostly 28.7 µM), inactives show at the highest dose activity change, negative = inhibition, usual class: inhibitors; 310,000 compounds, 5.9% hits; note: potency is the fitted concentration of half-maximal effect
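Firefly luciferase activity from engineered P. falciparum reports growth; inhibitors lower the luminescent signal. Cultures contained 2% hematocrit erythrocytes at 0.1% final parasitemia.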
Active calls of the source: *; [ ] = dose if it differs, or a comment. Rows were chosen to be rich in hits. Some 14% of all compounds tested hit in one or more screens of this group. Unless noted, calls come from the whole dose curve; as a rule, active = well fitted inhibition curve with a large enough effect; inconclusive = small, poorly fitted or top-dose-only effect, or another doubt; inactive = no such curve, though single readings can be large or run the other way. % is set by controls: 0 for no effect and ±100 for the full control effect.

COc1ccc([C@]23Cc4cc(C#N)ccc4[C@H](O2)C2=C(CC4(CCCCC4)OC2=O)O3)cc1 was read as MARV entry inh 1%[14.2 µM].
`CCOC(=O)C1CCN(C(=O)C2CCN(S(=O)(=O)c3cc(Cl)ccc3Cl)CC2)CC1` gave Lassa entry inh 21%[14.3 µM], MARV entry inh -2%, Pf growth 96h 16%, HCV inhibitor -20% and Pf growth 48h inconclusive.
`O=C(CSc1nnc(-c2cccs2)o1)c1cccs1` gave Lassa entry inh 14%, MARV entry inh 17%, HCMV inh 28, Pf growth 96h 6%, HCV inhibitor -15% and Pf growth 48h 141%.
`COC(=O)C1=C(C)N(CC2CC2)C(N(C)Cc2ccc(OC)cc2)=NC1c1ccccc1` (stereo not drawn) gave MARV entry inh -14%[14.2 µM].
For CCC(C)(C)NC(=S)Nc1ccc(-c2nc3ccc(C)cc3s2)cc1 the results were Lassa entry inh inconclusive, MARV entry inh inconclusive, HCMV inh 96, Pf growth 96h 288%, HCV inhibitor -21% and Pf growth 48h 204%.
Screening CCn1c(=O)cc(SCC(=O)NCc2ccc(C)o2)c2ccccc21 returned Lassa entry inh -18%, MARV entry inh inconclusive, HCMV inh -13, Pf growth 96h 12µM* and HCV inhibitor -19%.
For COc1ccc2sc(-c3ccc(SC)cc3)c(C#CCO)c2c1 the results were HCMV inh 3 and HCV inhibitor 2.8µM*.
Screening CCCN1CCC(NC(=O)CC2C(=O)NCCN2Cc2ccccc2C)CC1 (stereo not drawn) returned Pf growth 96h 10µM*, HCV inhibitor 9% and Pf growth 48h 24%.
`Clc1cccc(Cl)c1C[n+]1cccc2ccccc21` gave Lassa entry inh inconclusive, MARV entry inh inconclusive, HCMV inh -81* and HCV inhibitor inconclusive.
`N#C/C(=C/c1cn(-c2ccccc2)nc1-c1cccc(S(=O)(=O)N2CCOCC2)c1)C(=O)NCc1ccco1` gave Lassa entry inh 5%, MARV entry inh -19%, HCMV inh 20, Pf growth 96h -27%, HCV inhibitor -25% and Pf growth 48h -8%.
CC(=O)Nc1ccc(S(=O)(=O)NCCc2csc(-c3cccnc3)n2)cc1 was read as HCMV inh inconclusive, Pf growth 96h 8.3µM*, HCV inhibitor 4% and Pf growth 48h -9%.
NS(=O)(=O)c1ccc(CCNC(=O)c2ccc(C#CC3(O)CCCCC3)cc2)cc1 was read as HCMV inh -32, Pf growth 96h 13%, HCV inhibitor inconclusive and Pf growth 48h 0%.
`Cc1c(-c2ccccc2)c(=O)oc2c(CN3CCCC3)c(O)ccc12` gave Lassa entry inh 3%[46.1 µM] and HCMV inh 2.
For CN(Cc1nc2ccccc2n1C)C(=O)c1ccco1 the results were Lassa entry inh inconclusive, MARV entry inh -20%[46.1 µM], HCMV inh 13, Pf growth 96h 1.7µM*, HCV inhibitor 1% and Pf growth 48h 15%.
CN(CC(=O)Nc1c(Cl)cccc1Cl)C(=O)c1cc(-c2cccs2)nn1-c1ccccc1 was read as Lassa entry inh inconclusive, MARV entry inh -3%, HCMV inh -21, Pf growth 96h -6%, HCV inhibitor inconclusive and Pf growth 48h inconclusive.
For COc1ccc(Cc2nnc(Nc3ccc(C)cc3)o2)cc1OC the results were HCMV inh 15, Pf growth 96h inconclusive, HCV inhibitor inconclusive and Pf growth 48h 2.9µM*.

Source: PubChem
